This note sets out measurements from PMC5540273 (PLoS ONE, 2017).

Common to all, as to conditions: concentration: 1 μM, replicates: in singlicate; n = 1
Assay [1] concerns RIPK4.
Assay [2] concerns RIPK5.
Assay [3] deals with ROCK1.
In assay [4] the test system is ROCK2.
Assay [5] relates to ROS1.
The subject of assay [6] is RPS6KA4(Kin.Dom.1-N-terminal).
Assay [7] concerns RPS6KA4(Kin.Dom.2-C-terminal).
In assay [8] the test system is RPS6KA5(Kin.Dom.1-N-terminal).
The subject of assay [9] is RPS6KA5(Kin.Dom.2-C-terminal).
Assay [10] relates to T1, RSK1(Kin.Dom.1-N-terminal).
T1 construct: gene RPS6KA1
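Note: KINOMEscan kinase panel screen.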

On to `Nc1cccc(-c2ccc3c(N)n[nH]c3c2)n1` [GSK2192730], for which the “%Inh” value in [1] was found to be 41%; in assay [2], 0%; in assay [3], 0%; in assay [4] it was 0%; in assay [5], 0%; in assay [6] it was 0%. Further, the “%Inh” value in assay [7] is 0%; in assay [8], 0%; in assay [9], 4%; in assay [10], 24%.
Turning to `CC(=O)c1c(C)c2cnc(Nc3ccn(C)n3)nc2n(C2CCCC2)c1=O`, the “%Inh” value in assay [1] is given as 0%; in [2] it was 0%; in assay [3], 0%; in [4] it was 0%; in assay [5] it was 4%; in [6], 0%. Also, the “%Inh” value in assay [7] was 0%; in [8], 0%; in assay [9] it was 3%; in [10], 0%.
As for `Fc1ccc(-c2nc3n(c2-c2ccncc2)CCS3)cc1` [GI98581], the “%Inh” value in [1] was found to be 0%; in assay [2], 0%; in assay [3] it was 11%; in [4], 0%; in assay [5], 3%; in [6], 35%. Moreover, the “%Inh” value came to 0% in assay [7], 10% in assay [8], 0% in assay [9] and 0% in assay [10].
Consider `Cc1cnc(N)c(/C=C/c2cncc(C(=O)NCCc3ccc(Cl)cc3Cl)c2)c1.Cl` [GSK190937], for which the “%Inh” value in assay [1] stood at 0%; in assay [2], 0%; in assay [3] it was 71%; in [4] it was 45%; in assay [5], 3%; in [6], 4%. Also, the “%Inh” value in assay [7] is 0%; in assay [8], 22%; in assay [9] it was 0%; in assay [10], 9%.
For `O=c1cc(N2CCOCC2)nc2n(Cc3ccccc3F)ccn12` [GSK2297428], the “%Inh” value is recorded as 0% in [1]; 0% in [2]; 0% in [3]; 0% in assay [4]; 47% in [5]; 5% in [6]. Further, the “%Inh” value came to 0% in assay [7], 8% in [8], 0% in [9] and 5% in [10].
On to `Cc1c(Cn2c(C)c(C)n3c(=O)cc(N4CCOCC4)nc23)cccc1C(F)(F)F` [GSK2328680], for which the “%Inh” value in assay [1] is on record as 0%; in assay [2], 67%; in [3], 11%; in assay [4], 10%; in assay [5], 19%; in assay [6], 1%. Moreover, the “%Inh” value is 0% in assay [7], 16% in assay [8], 0% in assay [9] and 0% in assay [10].
For `CS(=O)(=O)Cc1ccc(Nc2nccc(-c3c(-c4cccc(NC(=O)C5CCCCC5)c4)nn4ncccc34)n2)cc1` [GSK350559], the “%Inh” value is listed as 44% in [1]; 39% in assay [2]; 37% in assay [3]; 21% in assay [4]; 21% in [5]; 0% in assay [6]. Also, the “%Inh” value in [7] amounted to 35%; in [8], 0%; in assay [9], 16%; in assay [10], 11%.
As to `CC[C@@H]1CO[C@H](C(=O)Nc2ccccc2)CN1c1cc(-c2ccc3c(N)n[nH]c3c2)nc(NC)n1` [GSK2376236], the “%Inh” value came to 0% in assay [1]; 8% in assay [2]; 52% in assay [4]; 24% in assay [5]; 10% in assay [6]; 0% in assay [7]. For the same compound, the “%Inh” value in [8] is on record as 28%; in assay [9], 23%; in assay [10] it was 7%.
As for `CS(=O)(=O)CCNCc1nc(-c2ccc3ncnc(Nc4ccc(OCc5ccccc5)c(Cl)c4)c3c2)cs1.Cl` [GW582764], the “%Inh” value in [1] is reported as 1%; in [2], 0%; in assay [3], 45%; in assay [4], 38%; in assay [5], 0%; in [6], 17%. Besides, the “%Inh” value in [7] stood at 0%; in assay [8], 3%; in assay [9], 0%; in assay [10], 25%.
Consider `CC(=O)c1cccc(NC(=O)NC2CCN(c3ccnc(Nc4ccc(F)cc4)n3)C2)c1` (stereo not shown) [GSK1379710], for which the “%Inh” value in assay [1] is listed as 15%; in [2], 4%; in [3], 0%; in [4], 22%; in [5], 3%; in assay [6] it was 0%. The “%Inh” value in assay [7] is on record as 0%; in assay [8], 0%; in assay [9] it was 29%; in [10] it was 21%.
Consider `COc1cccc(C2=C(Nc3cc(Cl)c(O)c(Cl)c3)C(=O)NC2=O)c1` [SB-390767], for which the “%Inh” value in assay [1] was determined as 13%; in [2] it was 7%; in assay [3] it was 11%; in assay [4] it was 11%; in [5], 0%; in assay [6] it was 5%. For the same compound, the “%Inh” value in assay [7] was 0%; in assay [8] it was 6%; in assay [9] it was 18%; in [10] it was 0%.
Take `COc1cccc(NC(=O)Nc2ccc(C)c(-c3ccc(C(=O)Nc4ccncc4)cc3)c2)c1` [GSK1398474]: the “%Inh” value in assay [1] came out at 23%; in assay [2], 0%; in [3], 0%; in assay [4] it was 0%; in [5], 0%; in [6] it was 18%. The “%Inh” value in assay [7] is reported as 0%; in assay [8], 12%; in assay [9], 40%; in assay [10] it was 16%.
With `CNc1cc(-c2ccc3c(N)n[nH]c3c2)nc(N)n1` [GSK2224810], the “%Inh” value in assay [1] is 64%; in assay [2], 0%; in [4] it was 29%; in assay [5] it was 17%; in [6] it was 0%; in [7], 15%. Further, the entries for the “%Inh” value in assay [8], in [9] and in assay [10] were 0%, 35% and 2%, respectively.
For `COc1ccc(Nc2nccc(NCCNC(=O)Nc3cc(C)ccc3C)n2)cc1` [GSK1379899], the “%Inh” value in [1] is 6%; in assay [2], 0%; in assay [3] it was 6%; in assay [4], 14%; in assay [5], 5%; in assay [6], 8%. Further, the “%Inh” value in assay [7] was 0%; in assay [8], 49%; in assay [9], 0%; in assay [10], 0%.
For the compound `COc1ccc(CSc2nnc(-c3ccc4ncsc4c3)o2)cc1C(F)(F)F`, the “%Inh” value in [1] turned out to be 0%; in assay [2], 0%; in assay [3], 11%; in assay [4], 0%; in [5] it was 0%; in [6] it was 0%. Further, the “%Inh” value in assay [7] was 5%; in assay [8], 17%; in [9], 10%; in [10] it was 0%.
Take `Cc1ccc(-c2nc(Nc3ccncc3)c3ccccc3n2)s1` [GSK189015]: the “%Inh” value was 20% in assay [1]; 6% in [2]; 0% in assay [3]; 0% in assay [4]; 0% in assay [5]; 18% in assay [6]. The “%Inh” value in assay [7] was determined as 0%; in [8], 23%; in assay [9], 0%; in assay [10], 0%.
Consider `CNC(=O)c1ccc(C)c(-n2c(C)cc(OCc3ccc(F)cc3F)c(Br)c2=O)c1`, for which the “%Inh” value in assay [1] is on record as 0%; in [2], 0%; in assay [3] it was 0%; in assay [4] it was 0%; in [5] it was 15%; in [6] it was 67%. Moreover, the “%Inh” value in [7], in assay [8], in assay [9] and in [10] was 0% throughout.
Consider `Cc1ccccc1Cn1ccn2c(=O)cc(N3CCOCC3)nc12` [GSK2269905], for which the “%Inh” value came out at 0% in assay [1]; 0% in assay [2]; 0% in assay [3]; 0% in assay [4]; 0% in assay [5]; 23% in assay [6]. Moreover, the “%Inh” value in [7] came to 0%; in [8] it was 12%; in assay [9], 0%; in assay [10], 25%.
Turning to `CCCCc1nn2ncccc2c1-c1ccnc(NC2CC2)n1` [GW684374], the “%Inh” value was 7% in assay [1]; 5% in assay [2]; 0% in assay [3]; 0% in [4]; 8% in assay [5]; 0% in assay [6]. For the same compound, the “%Inh” value in assay [7] is given as 0%; in assay [8], 0%; in assay [9], 11%; in assay [10], 7%.
For the compound `COc1ccc(Nc2nccc(N3CCC(NC(=O)c4cc5ccccc5s4)C3)n2)cc1` (stereo not shown) [GSK1379738], the “%Inh” value in [1] stood at 20%; in assay [2] it was 7%; in assay [3] it was 8%; in assay [4] it was 21%; in [5] it was 0%; in assay [6], 15%. The “%Inh” value in [7] was 0%; in assay [8], 0%; in assay [9] it was 0%; in assay [10], 22%.
For `O=C1NC(=O)C(c2ccc(Cl)cc2)=C1Nc1ccc(O)cc1` [SB-340867], the “%Inh” value in [1], in [2], in assay [3], in [4], in assay [5] and in assay [6] was 0% in each case. Moreover, the “%Inh” value came out at 0% in assay [7], 0% in assay [8], 0% in assay [9] and 9% in assay [10].
